MKP-1 inh: human dual specificity phosphatase 1 inhibition | recombinant MKP-1, OMFP hydrolysis fluorescence | inhibition, %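 (compounds tested at a single concentration somewhere between 10 and 100 µM)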 | 65,000 tested, 0.15% active | AID 374;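 active means inhibition above about 50%, limit read from the data; inconclusive means inhibition over screen mean plus 3 SD, below that limit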;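 further: 0% = DMSO max control wells and 100% = wells with enzyme stopped by NaOH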
Target sequence (P28562 whole entry, looked up): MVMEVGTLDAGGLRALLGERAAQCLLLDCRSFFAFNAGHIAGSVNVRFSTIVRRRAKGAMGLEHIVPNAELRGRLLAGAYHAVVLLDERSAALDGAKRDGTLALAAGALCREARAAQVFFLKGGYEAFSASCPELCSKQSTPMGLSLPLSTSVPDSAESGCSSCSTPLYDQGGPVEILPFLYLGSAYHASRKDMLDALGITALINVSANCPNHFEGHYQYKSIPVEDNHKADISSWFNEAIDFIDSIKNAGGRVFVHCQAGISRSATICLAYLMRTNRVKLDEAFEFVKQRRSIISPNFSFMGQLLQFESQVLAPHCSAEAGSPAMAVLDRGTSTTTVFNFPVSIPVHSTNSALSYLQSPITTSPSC
Cdc25B inh: inhibitors of human Cdc25B phosphatase; 65,000 tested, 0.1% active; recombinant Cdc25B, OMFP fluorescence Ex485/Em525; P30305; inhibition, %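 (compounds tested at 10 µM final in the well)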; in the data active means inhibition above about 50%
HePTP inhibitor: blocks human HePTP tyrosine phosphatase; AID 521; P35236; 110,000 tested, 0.64% active; inhibition, % at 20 µM; recombinant HePTP phosphatase activity, OD absorbance; in the data active means inhibition above about 50%; inconclusive means no clear call, values can overlap the other calls;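 further: plate controls were vehicle for no effect and reference inhibitor for full effect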
PLAP act: activators of human placental alkaline phosphatase | P05187 | purified PLAP enzyme, luminescent substrate read-out; stronger effect = higher value | activation fold at 20 µM | 96,000 tested, 1.2% active | AID 696; in the data active means activation fold above about 2
BAP1 inh: blocks human BAP1 ubiquitin-AMC hydrolysis | AID 436 | 72,000 tested, 0.48% active | recombinant BAP1, Ub-AMC hydrolysis fluorescence kinetic; stronger effect = lower value | calls only at 20 µM;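 active means activity remaining at or below 50% of control, provided the compound also passes the data quality filters; inactive means the rest, including low values that fail the filters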;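 further: 100% = DMSO wells rate and 0% = substrate alone blank rate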
BAP1 inh confirm: BAP1 (human) enzyme inhibition, confirmed | shares compounds with BAP1 inh | purified BAP1, Ub-ethyl ester hydrolysis, HPLC; stronger effect = lower value | % of control activity, % at 20 µM | 310 tested, 8% active | AID 753;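 active means percent of control activity at or below 60%; inconclusive means HPLC trace unusable from injection failure or solvent front hiding peaks; inactive means the rest, plus ubiquitin peak ratio over a set limit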
An asterisk follows results filed as active; i = inactive; ? = inconclusive; . = not tested or not shown; + = active, no number. Compounds with a hit are over-represented: about 1.4% of the library has one in this group of screens.

SMILES | MKP-1 inh | Cdc25B inh | HePTP inhibitor | PLAP act | BAP1 inh | BAP1 inh confirm
O=C(COc1ccccc1Cl)NNC(=O)C1CCCO1 (stereo unspecified) | . | . | . | 2* | . | .
C=CCn1c(COc2ccc3ccccc3c2)nc2ccccc21 | . | . | 10 | . | . | .
CCC(C)(C)n1nnnc1CN(Cc1cc2cc(OC)ccc2[nH]c1=O)C1CCCC1 | 26 | -15 | 6 | 1.4 | + | 130
COc1cc(NC(=O)c2cc3ccccc3o2)c(OC)cc1Br | 7 | -3 | 10 | 1.1 | + | 134
O=c1[nH]ncc2c3ccccc3n(Cc3ccccc3)c12 | -11 | -5 | 0 | 0.9 | i | .
CCC(=O)N1CCc2cc(S(=O)(=O)NC(C(=O)NCc3ccc(C)cc3)C(C)C)ccc21 (stereo unspecified) | 15 | 25 | 6 | 1.1 | + | i
C=CCc1cc(/C=C2\C(=O)NC(=O)N(c3ccc(Cl)cc3)C2=O)cc(OC)c1OCC(=O)OC | . | . | 7 | . | . | .
Cc1cc(OCC(=O)Nc2ccc(F)c([N+](=O)[O-])c2)ccc1Cl | . | . | -3 | . | . | .
COc1ccccc1NC(=O)CSc1nnc(Cc2ccccc2)o1 | 3 | -4 | 0 | 1 | i | .
Cc1ccc(C(C)(C)C)c(OCC(=O)Nc2ccccc2C(F)(F)F)c1 | . | . | 10 | . | i | .
Cc1cc(OCC(=O)NCc2ccc3c(c2)OCO3)ccc1Br | . | . | -2 | . | . | .
CC(C)c1nc(SCC(=O)Nc2ccc3c(c2)OCCO3)c2c(=O)n(C)c(=O)n(C)c2n1 | -2 | 2 | 3 | 0.8 | i | .
Cc1ccc(C(C)C)c(OCC(=O)Nc2ccc(NC(=O)c3ccco3)cc2)c1 | . | . | -2 | . | . | .
O=C(O)c1c(-c2ccccc2)c2oc3ccccc3c2[nH]c1=O | 0 | -2 | 0 | 1 | + | 115
CCCCOc1cccc(-c2cc(C(=O)NNC(=S)NCC)c3ccccc3n2)c1 | . | . | . | 1.1 | . | .
CCC(CC)C1C(C#N)=C(N)Oc2n[nH]c(-c3ccccc3)c21 (stereo unspecified) | . | . | 3 | 0.8 | . | .
O=C(NNC(=S)NC(=O)c1cccnc1)c1ccccc1 | . | . | . | 2.1* | . | .
COc1ccc(S(=O)(=O)NNC(=O)c2ccc([N+](=O)[O-])cc2)cc1 | . | . | 7 | . | . | .
COc1cc2c(cc1OC)-c1cc(N3CCCCCC3)nc(=O)n1CC2 | -5 | 7 | 1 | 1.2 | + | 142
CN(C)c1ccc(C(NC(=O)Cc2ccccc2)c2c(O)ccc3ccccc23)cc1 (stereo unspecified) | . | . | 4 | . | . | .
O=C(CSc1nc2c(c(=O)n1-c1ccc(Cl)cc1)SCC2)Nc1ccc2c(c1)OCCO2 | 17 | -5 | 6 | 1 | + | 49*
Cc1ccc(C(=O)Nc2ccccc2F)cc1 | . | . | . | . | i | .
COc1ccc(-c2cc(-c3ccccc3)nc(N3CCCCC3)n2)cc1 | . | . | 7 | . | . | .
COc1ccc(C(=O)N=Nc2c(O)n(CN(C)C)c3ccc(Br)cc23)cc1 | . | . | 87* | . | . | .
Cc1ccc(OCCn2c(=S)[nH]c3ccccc32)cc1 | . | . | 4 | . | . | .
SMILES | MKP-1 inh | Cdc25B inh | HePTP inhibitor | PLAP act | BAP1 inh | BAP1 inh confirm
O=C1NC(=S)NC(=O)C1=Cc1ccc(OCc2ccc3ccccc3c2)c(Br)c1 | . | . | 52* | . | . | .
CCOc1cc(C=C2C(=O)c3ccccc3C2=O)cc(Br)c1OCc1ccccc1 | . | . | -7 | . | . | .
COc1ccc(Cn2nnnc2C(C(C)C)N(Cc2ccco2)Cc2cccs2)cc1 (stereo unspecified) | 11 | -14 | 2 | 1 | + | 108
CCCOC(=O)c1ccc(Oc2c(-c3ccc(OCC)cc3O)n[nH]c2C)cc1 | 4 | -9 | 2 | 2.2* | i | .
Cc1cc(NCCCn2ccnc2)n2nc(C)c(-c3ccccc3)c2n1 | . | . | . | 1.6 | . | .
O=C(O)c1ccc(-n2c(-c3cc(-c4ccco4)[nH]n3)n[nH]c2=S)cc1 | . | . | . | 0.9 | . | .
CC(C)c1nc(SCC(=O)Nc2cccc(C(F)(F)F)c2)c2c(=O)n(C)c(=O)n(C)c2n1 | 12 | -1 | -12 | . | + | 103
Cc1cc2n(n1)C(c1ccco1)Nc1ccccc1-2 (stereo unspecified) | -18 | 1 | -7 | 0.9 | + | 98

Compound activity deposited in PubChem by several laboratories.
